According to the supplement of paper PMC10849652:
About 7,900 targets were measured; listed, in parts, are those with a hit and a random draw of the rest. About 0.6% of all pairs of compound and target were hits.

Assays:
Assay in all cases: log2 fold change, soluble protein after heating vs DMSO (PISA); higher = thermal stabilisation; K562 cells, 10 uM, 30 min; active = over 0.2 and 3.5 SD of the protein, either way, in both replicates (recomputed)
[1] = compound: CC1=C(C=C(C=C1)NC(=O)C2=CC(=CC=C2)C(C)(C)C#N)NC3=CC4=C(C=C3)N=CN(C4=O)C
Method in brief: (§1)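 K562 cells at 2×10^6 cells/mL were treated for 30 min with 10 μM compound, and aliquots were heated for 3 min over 48°C-58°C before pooling. Extraction used PBS with 0.5% NP-40 at 4°C, and soluble protein was the supernatant after 21,000xg for 90 min, measured by TMTpro 16plex LC-MS/MS with channel sums equalised. Thermal stability values, relative to control samples and from duplicates, are log2 fold changes.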

[2] = compound: CC1=C(C=C(C=C1)NC(=O)C2=CC(=CC=C2)N(C)C)NC(=O)C3=CC=C(C=C3)O
Method in brief: as §1

[3] = compound: CC1=CC=C(C=C1)SC2=C3C=C(SC3=CN=C2)C(=O)N
Method in brief: as §1

[4] = compound: CC1=NC(=CC=C1)C2=C(N=C(N2)C(C)(C)C)C3=CC4=NC=CN=C4C=C3
Method in brief: as §1

Nexturastat A = compound: CCCCN(Cc1ccc(C(=O)NO)cc1)C(=O)Nc1ccccc1 [Nexturastat A]
Method in brief: as §1

vemurafenib = compound: CCCS(=O)(=O)Nc1ccc(F)c(C(=O)c2c[nH]c3ncc(-c4ccc(Cl)cc4)cc23)c1F [vemurafenib]
Method in brief: as §1

[5] = compound: CCCS(=O)(=O)Nc1ccc(F)c(C(=O)c2c[nH]c3ncc(Cl)cc23)c1F
Method in brief: as §1

[6] = compound: CCCc1cc(C)[nH]c(=O)c1CNC(=O)c1cc(-c2ccnc(N3CCN(C)CC3)c2)cc2c1cnn2C(C)C
Method in brief: as §1

givinostat = compound: CCN(CC)Cc1ccc2cc(COC(=O)Nc3ccc(C(=O)NO)cc3)ccc2c1 [givinostat]
Method in brief: as §1

barasertib = compound: CCN(CCCOc1ccc2c(Nc3cc(CC(=O)Nc4cccc(F)c4)[nH]n3)ncnc2c1)CCOP(=O)(O)O [barasertib]
Method in brief: as §1

Measured: log2 fold change

ATOX1 (UniProt O00244)
Sequence of UniProt O00244 (O00244 whole entry, looked up): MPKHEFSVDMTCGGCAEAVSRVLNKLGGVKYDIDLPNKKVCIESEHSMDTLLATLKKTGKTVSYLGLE
inactive: [1] 0.056 | [2] -0.065 | [3] 0.275 | [4] 0.239 | Nexturastat A -0.037 | vemurafenib 0.054 | [5] 0.372 | [6] 0.28 | givinostat -0.072 | barasertib -0.025

BPHL (UniProt Q86WA6)
Sequence of UniProt Q86WA6 (Q86WA6 whole entry, looked up): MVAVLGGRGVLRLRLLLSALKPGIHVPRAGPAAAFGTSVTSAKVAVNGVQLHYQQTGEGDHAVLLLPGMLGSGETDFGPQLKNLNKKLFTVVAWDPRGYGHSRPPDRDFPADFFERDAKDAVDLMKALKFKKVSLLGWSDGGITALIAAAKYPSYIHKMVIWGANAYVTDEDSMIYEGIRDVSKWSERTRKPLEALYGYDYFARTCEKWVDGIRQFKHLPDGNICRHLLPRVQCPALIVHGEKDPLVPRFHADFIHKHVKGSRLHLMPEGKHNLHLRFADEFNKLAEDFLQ
inactive: [1] -0.037 | [2] -0.031 | [3] -0.058 | [4] 0.017 | Nexturastat A -0.205 | vemurafenib 0.004 | [5] -0.062 | [6] 0.057 | givinostat 0.023 | barasertib -0.006

AASDH (UniProt Q4L235)
inactive: [1] -0.001 | [2] 0.024 | [3] -0.043 | [4] -0.056 | Nexturastat A 0.179 | vemurafenib 0.094 | [5] 0.103 | [6] 0.149 | givinostat 0.033 | barasertib 0.09

ALKBH4 (UniProt Q9NXW9)
Sequence of UniProt Q9NXW9 (Q9NXW9 whole entry, looked up): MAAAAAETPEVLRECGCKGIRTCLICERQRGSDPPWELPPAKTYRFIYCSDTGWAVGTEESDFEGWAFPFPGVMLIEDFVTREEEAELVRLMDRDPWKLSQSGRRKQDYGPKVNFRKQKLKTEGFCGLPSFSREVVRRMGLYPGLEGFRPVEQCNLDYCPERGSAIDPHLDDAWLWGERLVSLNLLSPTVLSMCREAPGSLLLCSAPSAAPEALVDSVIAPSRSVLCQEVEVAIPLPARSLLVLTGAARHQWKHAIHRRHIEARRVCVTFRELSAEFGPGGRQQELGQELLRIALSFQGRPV
inactive: [1] 0.071 | [2] -0.008 | [3] -0.015 | [4] 0.019 | Nexturastat A -0.125 | vemurafenib -0.048 | [5] 0.032 | [6] -0.015 | givinostat -0.05 | barasertib -0.016

ANAPC2 (UniProt Q9UJX6)
Sequence of UniProt Q9UJX6 (Q9UJX6 whole entry, looked up): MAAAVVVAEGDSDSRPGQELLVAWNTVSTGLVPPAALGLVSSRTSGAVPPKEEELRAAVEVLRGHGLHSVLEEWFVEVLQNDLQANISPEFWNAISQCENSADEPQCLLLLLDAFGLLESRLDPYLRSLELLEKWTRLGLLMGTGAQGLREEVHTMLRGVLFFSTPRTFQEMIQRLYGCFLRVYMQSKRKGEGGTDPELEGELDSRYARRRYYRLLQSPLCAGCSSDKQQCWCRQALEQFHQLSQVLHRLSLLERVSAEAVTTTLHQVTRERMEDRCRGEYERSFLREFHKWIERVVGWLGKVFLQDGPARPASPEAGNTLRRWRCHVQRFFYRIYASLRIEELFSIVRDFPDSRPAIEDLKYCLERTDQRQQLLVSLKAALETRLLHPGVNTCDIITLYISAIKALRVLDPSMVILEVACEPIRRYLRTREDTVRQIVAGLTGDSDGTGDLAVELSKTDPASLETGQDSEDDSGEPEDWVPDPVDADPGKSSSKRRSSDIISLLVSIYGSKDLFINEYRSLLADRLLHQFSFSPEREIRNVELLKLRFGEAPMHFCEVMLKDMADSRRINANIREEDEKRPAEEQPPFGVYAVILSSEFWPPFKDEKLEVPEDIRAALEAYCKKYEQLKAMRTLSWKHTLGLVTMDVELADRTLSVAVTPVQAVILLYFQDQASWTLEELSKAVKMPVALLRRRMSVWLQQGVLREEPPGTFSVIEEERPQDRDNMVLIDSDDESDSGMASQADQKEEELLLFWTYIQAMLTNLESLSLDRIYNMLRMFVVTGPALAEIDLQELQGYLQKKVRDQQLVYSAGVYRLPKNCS
inactive: [1] 0.031 | [2] -0.015 | [3] -0.001 | [4] 0.069 | Nexturastat A -0.045 | vemurafenib 0.027 | [5] 0.047 | [6] -0.049 | givinostat 0.042 | barasertib 0.022

AKT2 (UniProt P31751)
Sequence of UniProt P31751 (P31751 whole entry, looked up): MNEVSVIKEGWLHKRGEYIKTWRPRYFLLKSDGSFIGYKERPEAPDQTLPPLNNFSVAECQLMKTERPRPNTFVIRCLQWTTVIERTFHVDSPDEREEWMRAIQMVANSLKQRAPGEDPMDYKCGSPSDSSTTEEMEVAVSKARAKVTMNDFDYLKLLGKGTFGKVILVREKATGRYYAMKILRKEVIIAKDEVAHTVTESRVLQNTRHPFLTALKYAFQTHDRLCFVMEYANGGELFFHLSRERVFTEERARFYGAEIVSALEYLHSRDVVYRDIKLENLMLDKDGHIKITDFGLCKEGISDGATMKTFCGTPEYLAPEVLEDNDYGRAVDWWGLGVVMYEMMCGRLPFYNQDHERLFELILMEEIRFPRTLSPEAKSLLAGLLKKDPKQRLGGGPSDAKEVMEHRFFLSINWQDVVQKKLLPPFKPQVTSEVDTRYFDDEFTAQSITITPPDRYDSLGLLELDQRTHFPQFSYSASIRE
inactive: [1] 0.018 | [2] 0.033 | [3] 0.006 | [4] 0.019 | Nexturastat A 0.069 | vemurafenib -0.007 | [5] 0.015 | [6] -0.017 | givinostat 0.069 | barasertib 0.079

B4GALT1 (UniProt P15291)
inactive: [1] -0.009 | [2] -0.027 | [3] 0.002 | [4] -0.05 | Nexturastat A -0.022 | vemurafenib 0.035 | [5] 0.012 | [6] -0.044 | givinostat -0.113 | barasertib -0.01

ATP6AP1 (UniProt Q15904)
inactive: [1] 0.009 | [2] -0.025 | [3] 0.004 | [4] -0.027 | Nexturastat A 0.114 | vemurafenib -0.003 | [5] -0.018 | [6] -0.009 | givinostat 0.038 | barasertib 0.016

ALDH18A1 (UniProt P54886)
Sequence of UniProt P54886 (P54886 whole entry, looked up): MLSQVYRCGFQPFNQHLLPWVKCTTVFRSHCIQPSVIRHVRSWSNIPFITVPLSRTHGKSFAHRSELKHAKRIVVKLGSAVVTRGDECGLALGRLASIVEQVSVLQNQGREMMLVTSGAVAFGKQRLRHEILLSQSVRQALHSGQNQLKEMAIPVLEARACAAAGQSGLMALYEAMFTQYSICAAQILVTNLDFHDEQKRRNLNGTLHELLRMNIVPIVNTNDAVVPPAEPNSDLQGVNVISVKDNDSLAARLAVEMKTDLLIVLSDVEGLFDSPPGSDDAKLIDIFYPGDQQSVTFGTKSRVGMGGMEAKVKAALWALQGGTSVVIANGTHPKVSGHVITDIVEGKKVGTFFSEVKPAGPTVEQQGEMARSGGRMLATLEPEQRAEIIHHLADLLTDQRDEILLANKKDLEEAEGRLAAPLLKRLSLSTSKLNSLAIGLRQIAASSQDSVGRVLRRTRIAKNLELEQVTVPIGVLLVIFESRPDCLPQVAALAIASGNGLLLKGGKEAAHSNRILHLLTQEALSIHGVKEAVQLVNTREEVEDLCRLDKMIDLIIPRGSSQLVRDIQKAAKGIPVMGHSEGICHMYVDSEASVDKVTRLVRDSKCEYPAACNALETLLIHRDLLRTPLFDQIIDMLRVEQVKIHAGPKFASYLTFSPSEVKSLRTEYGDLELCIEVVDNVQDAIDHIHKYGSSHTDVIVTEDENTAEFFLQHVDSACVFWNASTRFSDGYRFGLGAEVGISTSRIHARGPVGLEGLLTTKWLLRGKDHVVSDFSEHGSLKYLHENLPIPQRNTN
inactive: [1] -0.179 | [2] 0.002 | [3] -0.04 | [4] 0.101 | Nexturastat A 0.035 | vemurafenib 0.068 | [5] 0.057 | [6] -0.137 | givinostat 0.141 | barasertib 0.214

AMFR (UniProt Q9UKV5)
Sequence of UniProt Q9UKV5 (Q9UKV5 whole entry, looked up): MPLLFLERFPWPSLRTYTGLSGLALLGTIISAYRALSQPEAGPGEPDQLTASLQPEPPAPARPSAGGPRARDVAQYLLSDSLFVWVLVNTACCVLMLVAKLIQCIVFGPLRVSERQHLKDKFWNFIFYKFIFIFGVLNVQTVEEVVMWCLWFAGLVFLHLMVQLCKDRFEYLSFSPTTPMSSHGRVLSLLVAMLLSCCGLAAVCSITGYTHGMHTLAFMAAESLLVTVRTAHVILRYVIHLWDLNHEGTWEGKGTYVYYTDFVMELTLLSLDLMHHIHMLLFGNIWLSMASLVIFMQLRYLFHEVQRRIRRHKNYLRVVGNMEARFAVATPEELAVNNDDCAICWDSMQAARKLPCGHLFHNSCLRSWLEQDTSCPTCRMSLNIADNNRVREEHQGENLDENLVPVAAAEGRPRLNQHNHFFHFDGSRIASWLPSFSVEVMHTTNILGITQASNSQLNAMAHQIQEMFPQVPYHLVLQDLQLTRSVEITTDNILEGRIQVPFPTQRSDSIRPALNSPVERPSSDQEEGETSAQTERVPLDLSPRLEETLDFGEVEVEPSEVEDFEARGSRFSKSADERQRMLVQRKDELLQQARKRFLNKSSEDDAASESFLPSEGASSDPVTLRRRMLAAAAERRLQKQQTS
inactive: [1] -0.013 | [2] 0.01 | [3] -0.029 | [4] -0.104 | Nexturastat A -0.033 | vemurafenib 0.005 | [5] 0.009 | [6] -0.042 | givinostat 0.086 | barasertib 0.041

ABCB6 (UniProt Q9NP58)
Sequence of UniProt Q9NP58 (Q9NP58 whole entry, looked up): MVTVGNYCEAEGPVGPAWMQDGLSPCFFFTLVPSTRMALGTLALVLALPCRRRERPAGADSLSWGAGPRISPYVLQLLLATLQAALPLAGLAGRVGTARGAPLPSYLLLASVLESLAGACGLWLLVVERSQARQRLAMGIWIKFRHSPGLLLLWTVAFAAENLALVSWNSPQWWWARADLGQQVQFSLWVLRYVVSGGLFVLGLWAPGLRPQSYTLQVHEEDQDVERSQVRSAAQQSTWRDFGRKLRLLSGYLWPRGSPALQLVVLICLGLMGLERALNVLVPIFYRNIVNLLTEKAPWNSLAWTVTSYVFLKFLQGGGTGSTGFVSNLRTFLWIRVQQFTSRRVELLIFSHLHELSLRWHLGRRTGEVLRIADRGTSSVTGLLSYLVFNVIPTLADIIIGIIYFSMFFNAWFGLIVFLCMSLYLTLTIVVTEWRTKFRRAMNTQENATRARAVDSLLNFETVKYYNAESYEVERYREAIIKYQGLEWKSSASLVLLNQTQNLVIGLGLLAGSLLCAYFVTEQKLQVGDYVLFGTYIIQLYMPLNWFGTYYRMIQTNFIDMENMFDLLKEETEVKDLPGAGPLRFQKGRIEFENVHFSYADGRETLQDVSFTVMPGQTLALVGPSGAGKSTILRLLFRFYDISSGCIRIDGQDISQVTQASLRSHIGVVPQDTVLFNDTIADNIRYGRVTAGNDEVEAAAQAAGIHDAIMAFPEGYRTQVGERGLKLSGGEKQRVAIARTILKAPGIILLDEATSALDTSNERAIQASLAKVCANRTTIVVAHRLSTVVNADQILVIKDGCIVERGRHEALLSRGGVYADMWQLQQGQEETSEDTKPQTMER
inactive: [1] 0.085 | [2] -0.084 | [3] 0.019 | [4] 0.019 | Nexturastat A 0.001 | vemurafenib 0.073 | [5] -0.022 | [6] -0.041 | givinostat -0.002 | barasertib 0.008

ACBD6 (UniProt Q9BR61)
Sequence of UniProt Q9BR61 (Q9BR61 whole entry, looked up): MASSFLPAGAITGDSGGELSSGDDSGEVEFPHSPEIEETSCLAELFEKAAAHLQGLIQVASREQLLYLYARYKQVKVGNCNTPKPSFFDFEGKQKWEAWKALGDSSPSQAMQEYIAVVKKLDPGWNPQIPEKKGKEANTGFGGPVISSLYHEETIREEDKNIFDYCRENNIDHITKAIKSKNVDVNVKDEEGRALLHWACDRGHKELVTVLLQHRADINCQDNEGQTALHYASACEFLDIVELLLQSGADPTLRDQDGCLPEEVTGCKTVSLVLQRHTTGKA
inactive: [1] 0.039 | [2] -0.04 | [3] 0.139 | [4] 0.067 | Nexturastat A 0.28 | vemurafenib 0.029 | [5] 0.022 | [6] 0.127 | givinostat -0.011 | barasertib 0.018

ATAD3B (UniProt Q5T9A4)
inactive: [1] -0.07 | [2] -0.022 | [3] 0.003 | [4] -0.009 | Nexturastat A 0.236 | vemurafenib -0.024 | [5] 0.042 | [6] 0.058 | givinostat 0.05 | barasertib -0.019

ATP23 (UniProt Q9Y6H3)
Sequence of UniProt Q9Y6H3 (Q9Y6H3 whole entry, looked up): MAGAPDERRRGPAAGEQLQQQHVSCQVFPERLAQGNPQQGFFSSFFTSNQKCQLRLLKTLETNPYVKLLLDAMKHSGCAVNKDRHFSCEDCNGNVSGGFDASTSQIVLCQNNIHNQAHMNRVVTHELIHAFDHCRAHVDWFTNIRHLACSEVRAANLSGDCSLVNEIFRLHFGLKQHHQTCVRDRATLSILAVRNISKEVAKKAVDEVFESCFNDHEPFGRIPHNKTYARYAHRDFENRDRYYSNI
inactive: [1] 0.027 | [2] -0.013 | [3] 0.122 | [4] 0.058 | Nexturastat A -0.172 | vemurafenib 0.021 | [5] -0.039 | [6] -0.031 | givinostat -0.012 | barasertib -0.049

ADH5 (UniProt P11766)
inactive: [1] 0.004 | [2] 0.008 | [3] 0.043 | [4] 0.009 | Nexturastat A -0.103 | vemurafenib -0.007 | [5] 0.008 | [6] -0.046 | givinostat -0.01 | barasertib -0.023
